The list is not random: actives were taken first. Their share in the collection is about 1.1%.
12-LOX inh = inhibitors of human 12S-lipoxygenase ALOX12; 1.1% of 580,000 active; P18054; Potency, µM (doses to about 108 µM), usual class: inhibitors; purified 12hLO, xylenol orange hydroperoxide absorbance
Target sequence (P18054 whole entry, looked up): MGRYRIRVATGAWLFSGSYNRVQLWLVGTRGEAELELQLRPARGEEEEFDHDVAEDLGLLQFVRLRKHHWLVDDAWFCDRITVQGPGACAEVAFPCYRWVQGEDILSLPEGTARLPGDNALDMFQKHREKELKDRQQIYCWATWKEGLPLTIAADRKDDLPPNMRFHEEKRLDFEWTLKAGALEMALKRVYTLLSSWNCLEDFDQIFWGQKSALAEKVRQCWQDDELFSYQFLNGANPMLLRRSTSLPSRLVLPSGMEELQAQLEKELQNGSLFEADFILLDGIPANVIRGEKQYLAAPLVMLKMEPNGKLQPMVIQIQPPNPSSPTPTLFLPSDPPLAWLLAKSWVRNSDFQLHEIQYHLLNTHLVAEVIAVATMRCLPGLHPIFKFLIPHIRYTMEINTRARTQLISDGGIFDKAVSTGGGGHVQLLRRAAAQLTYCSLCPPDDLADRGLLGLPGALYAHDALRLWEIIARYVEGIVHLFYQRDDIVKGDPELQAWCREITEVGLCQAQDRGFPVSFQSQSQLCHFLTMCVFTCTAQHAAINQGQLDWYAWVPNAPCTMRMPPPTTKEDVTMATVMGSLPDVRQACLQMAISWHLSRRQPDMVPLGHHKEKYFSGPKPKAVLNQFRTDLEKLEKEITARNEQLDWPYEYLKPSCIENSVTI
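Hydroperoxide product was detected by ferrous iron/xylenol orange as the 573 to 405 nm absorbance ratio. Arachidonic acid at 40 uM (final) was turned over for 30 min at room temperature by 150 nM human 12hLO, pH 7.0 Hepes buffer, after 15 min compound preincubation.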
Chronic BCR inh = inhibitors of chronic active B-cell receptor signaling. ABC-DLBCL IkBa-CBG/CBR reporter, luminescence ratio, 4 h. Potency, µM (titrated, usually from 46.1 µM), most hits filed as inhibitors. 0.05% of 340,000 active; active = well fitted inhibition curve with a large enough effect in the signal ratio, with a control signal flat, not every such curve was filed as active; inconclusive = small, poorly fitted or top-dose-only effect, or effect the other way, or a change in a side signal; the % refers to the signal ratio
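Cell line TMD8 (human ABC DLBCL), stably expressing tet-inducible CBG68-IkBa fusion and CBR; IMDM/0.5% FBS; cpd up to 46 uM; dox induction, 4 h, 37C/5% CO2; dual luminescence; green/red ratio; MG132 control.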
Anesthetic bind = binds horse apoferritin like a general anesthetic. apoferritin/1-aminoanthracene competitive binding, fluorescence. Potency, µM (titrated, usually from 77.5 µM), actives largely listed as inhibitors. 0.074% of 350,000 active. AID 485281; also: nearly all actives have a fitted effect of over 20% in size
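Apoferritin-based anesthetic binding model; compound displacement of fluorescent 1-AMA measured as endpoint fluorescence after 10 minutes at room temperature, scaled to free-ligand and complex controls.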
GRP78 ERSR act = inducers of ER stress response in human glioma cells; Potency, µM, usual class: activators; 0.02% of 420,000 active; U87-MG GRP78 promoter luciferase reporter, 16 h; also: series mostly up to about 76 µM; nearly all actives have a fitted effect of over 35% in size
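ERSR induction read as luciferase luminescence (Bright-Glo, 10 min at room temperature) in stably transfected human U87-MG glioma cells exposed to compounds for 16 h, using GRP78 as sensor.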
A number is an active result. Unless noted, calls follow the shape of the dose curve; as a rule, active = well fitted curve in the direction sought with a large enough effect; inconclusive = small, poorly fitted or top-dose-only effect, or another doubt; inactive = no such curve, though single readings can be large; an effect the other way counts as inactive or inconclusive.

For O=C(NCc1n[nH]c(=S)n1Cc1ccccc1)c1ccccc1 the results were 12-LOX inh inactive, Chronic BCR inh inactive, Anesthetic bind inactive and GRP78 ERSR act inactive.
Screening Cc1ccc(-c2nc(Cn3cnc(C#N)n3)co2)cc1 returned 12-LOX inh inactive.
CN(C)c1ccc(C(=O)N2CCC(Cc3ccccc3)CC2)cc1 was read as 12-LOX inh inactive.
For Cc1ccc(NC(=O)c2cc(N3C(=O)C=CC3=O)ccc2N2CCOCC2)cc1Cl the results were 12-LOX inh 12.6µM, Chronic BCR inh inconclusive, Anesthetic bind inactive and GRP78 ERSR act inactive.
Screening CC(=O)c1ccc(NS(=O)(=O)c2ccc(-c3ccc(C)cc3)cc2)cc1 returned 12-LOX inh inactive.
CC(=O)c1ccc(SCC(=O)NCCC2=CCCCC2)c(F)c1 was read as 12-LOX inh inactive.
Screening N#CC1(NC(=O)CSc2ccc3ccccc3n2)CCCCC1 returned 12-LOX inh inactive.
Screening Cc1cccc2sc(=S)[nH]c12 returned 12-LOX inh 32µM and GRP78 ERSR act inactive.
Cc1ccc(S(=O)(=O)Nc2ccc(Br)cc2/C=N/n2cnnc2)cc1 was read as 12-LOX inh 44.7µM, Chronic BCR inh inconclusive, Anesthetic bind inactive and GRP78 ERSR act inactive.
N#CC1=C(N)NC(=S)C(C(N)=O)C1c1ccc([N+](=O)[O-])cc1 (configuration not stated) was read as 12-LOX inh 44.7µM, Chronic BCR inh inconclusive, Anesthetic bind inactive and GRP78 ERSR act inactive.
O=C(N1CCN(Cc2ccccc2)CC1)C(F)(F)C(F)(F)C(F)(F)C(F)(F)F was read as 12-LOX inh 28µM.
`CC(C)(CNC(=S)NCCc1ccccc1)CNC(=S)NCCc1ccccc1` gave 12-LOX inh 20µM, Chronic BCR inh inconclusive, Anesthetic bind inactive and GRP78 ERSR act inactive.
Cc1c(-c2ccc(O)cc2)nn(-c2ccc(O)cc2)c1-c1ccc(OCCN2CCCCC2)cc1 was read as 12-LOX inh 20µM and GRP78 ERSR act inactive.
Screening N#CC(=C(O)c1ccc(Cl)cc1Cl)c1nc2cc(Cl)ccc2c(=O)[nH]1 returned 12-LOX inh 22µM.
For Cc1ccc(-c2csc3nc4cc(C(N)=O)ccc4c(=O)n23)cc1 the results were 12-LOX inh 18µM, Chronic BCR inh inactive, Anesthetic bind inactive and GRP78 ERSR act inactive.
For COCCN1C(=O)c2ccccc2C(C(=O)Nc2nc(C)cs2)C12CCCCC2 (configuration not stated) the results were 12-LOX inh inactive.
For O=Cc1cccn1-c1ccc(F)cc1F the results were 12-LOX inh inactive.
`O=C(NCc1ccc2c(c1)OCO2)c1cc([N+](=O)[O-])ccc1N1CCCCC1` gave 12-LOX inh inactive, Chronic BCR inh 23.1µM, Anesthetic bind inactive and GRP78 ERSR act inactive.
Screening Cc1c(Br)c(=O)oc2c(Br)c(O)ccc12 returned 12-LOX inh inactive, Chronic BCR inh inconclusive, Anesthetic bind inactive and GRP78 ERSR act inactive.
For CCn1c(=O)c(=O)[nH]c2cc(C(=O)N3CCC4(CC3)OCCO4)ccc21 the results were 12-LOX inh inactive.
COc1ccc(Nc2cc3n(c(=O)n2)CCc2cc(OC)c(OC)cc2-3)cc1 was read as 12-LOX inh inconclusive, Chronic BCR inh inconclusive, Anesthetic bind inactive and GRP78 ERSR act inactive.
For CCOc1ccc(OCCCC(=O)N2CCN(S(=O)(=O)c3ccc(Cl)cc3)CC2)cc1 the results were 12-LOX inh 45µM, Chronic BCR inh inactive and GRP78 ERSR act inactive.
`COc1cccc(C(=O)N2CCN(C(=O)c3cccc4ccccc34)CC2)c1OC` gave 12-LOX inh inactive, Chronic BCR inh inconclusive, Anesthetic bind inactive and GRP78 ERSR act inactive.
Screening COc1cc(OC)cc(C(=O)/C(=C/c2cccnc2)c2nc3ccccc3o2)c1 returned 12-LOX inh inactive.
Screening COc1cccc(-c2nc(-c3c(C)noc3C)cc3c2cc(C)n3CCN(C)C)c1OC returned 12-LOX inh inactive.
For COc1ccc(CCN2CC(C#N)=C3c4cc(OC)c(OC)cc4CCN3C2)cc1OC the results were 12-LOX inh inactive, Chronic BCR inh inactive, Anesthetic bind inactive and GRP78 ERSR act inactive.
COc1ccc([C@H]2C[C@@H](O)[C@@H](O)[C@@H]2NCc2cn(C)c3ccccc23)cc1 was read as 12-LOX inh 40µM.
CCc1cccc2c1NC(=O)C2(O)CC(=O)c1ccc(Br)cc1 (configuration not stated) was read as 12-LOX inh inactive.
Cc1cc(OCCn2c(CNC(=O)c3ccco3)nc3ccccc32)ccc1Cl was read as 12-LOX inh inactive.
`O=C(O)c1ccccc1/C=N/NC(=O)c1cc(-c2ccco2)nc2ccccc12` gave 12-LOX inh inconclusive, Chronic BCR inh inactive, Anesthetic bind inactive and GRP78 ERSR act inactive.
`O=C(O)Cc1sc(N/N=C\c2ccccc2)nc1-c1ccccc1` gave 12-LOX inh 45µM, Chronic BCR inh inconclusive, Anesthetic bind inactive and GRP78 ERSR act inactive.
For COc1cccc(/C=N/NC(N)=S)c1OCc1cccc(Cl)c1 the results were 12-LOX inh 35µM, Chronic BCR inh inactive, Anesthetic bind inactive and GRP78 ERSR act inactive.
Screening Cc1ccc(CN2CCCN(Cc3ccncc3)C(c3ccccc3)CC(=O)NCC2)o1 (configuration not stated) returned 12-LOX inh inactive.
Screening CCc1sc(C(=O)Nc2cccnc2)cc1Br returned 12-LOX inh 25µM, Chronic BCR inh inconclusive, Anesthetic bind inactive and GRP78 ERSR act inactive.
For CC(C)Cn1cnc2c(c1=O)c1nc3ccccc3nc1n2Cc1ccc2c(c1)OCO2 the results were Chronic BCR inh inactive and Anesthetic bind inactive.
Screening O=C(N/N=C/c1cc(Br)cc(Cl)c1O)c1ccc2c(c1)OCO2 returned 12-LOX inh 22µM and GRP78 ERSR act inactive.
CCc1cccc(CC)c1NC(=O)CO/N=C/c1ccccc1O was read as 12-LOX inh inactive.
Cc1nc(C)c(-c2csc(Nc3ccc(C(=O)O)c(O)c3)n2)s1 was read as 12-LOX inh inactive, Chronic BCR inh inactive, Anesthetic bind inactive and GRP78 ERSR act inactive.
Screening COc1ccc(/C=C2\SC(=O)NC2=S)cc1OC returned 12-LOX inh 40µM, Chronic BCR inh inconclusive, Anesthetic bind inactive and GRP78 ERSR act inactive.
Screening CSc1nnc(C)c(/C=C/NOCc2cccc(F)c2)n1 returned 12-LOX inh inconclusive, Chronic BCR inh inactive, Anesthetic bind inactive and GRP78 ERSR act inactive.
`Cc1ccc(-c2cn3c(n2)CO[C@@H](CNCc2ccc(S(C)(=O)=O)cc2)C3)cc1` gave 12-LOX inh inactive.
`Cc1ccc(O)c(C(=O)OC(C)C(=O)Nc2ccc3c(c2)OCO3)c1` (configuration not stated) gave 12-LOX inh inactive.
For CN1CCN(c2nc(-c3ccc(C(C)(C)C)cc3)nc3ccccc23)CC1 the results were 12-LOX inh 32µM, Chronic BCR inh inactive, Anesthetic bind inactive and GRP78 ERSR act inactive.
COCc1ccc(CNC(=O)CC(C)C)cc1 was read as 12-LOX inh inactive.
`COc1ccccc1C(=O)N1CCc2nc(C3CC3)nc(-c3ccc(Cl)cc3)c2C1` gave 12-LOX inh 45µM.

Bioassay records: PubChem BioAssay, National Center for Advancing Translational Sciences (NCATS)
